Source: PubChem (National Center for Advancing Translational Sciences (NCATS))
GRP78 ERSR act: induces the endoplasmic reticulum stress response in human glioma cells. U87-MG GRP78 promoter luciferase reporter, 16 h. AID 602332. hit rate 0.02% among 420,000. Potency, µM, for inactives: top-dose activation, actives largely listed as activators; note: series mostly up to about 76 µM; % of control where 0% means no effect; nearly all actives have a fitted effect of over 35% in size
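ERSR induction read as luciferase luminescence (Bright-Glo, 10 min at room temperature) in stably transfected human U87-MG glioma cells exposed to compounds for 16 h, using GRP78 as sensor.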
FUS suppressor: rescues growth of FUS-expressing yeast | AID 1347120 | S. cerevisiae FUS-expressing, growth rescue, OD600, 24 h | Potency, µM (titrated, usually from 76.6 µM), hits mostly activators | hit rate 0.24% among 390,000;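 note: plate controls were DMSO vehicle for no effect and reference control for full effect; nearly all actives have a fitted effect of over 55% in size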
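Yeast FUS proteinopathy model; galactose-induced FUS (2%), starting OD 0.005. Cpds in dilution series, 24hr, 30C, 99% humidity. Abs 600 nm growth. Pos ctrl CP55940 (top 92uM final); neg ctrl DMSO.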
MBNL1 CUG block: blocks human MBNL1 binding to CUG repeat RNA; TR-FRET MBNL1-His/biotin-(CUG)12 binding, 665/545 ratio; Potency, µM (series often up to 57.5 µM), for the others: at the top dose activity change, negative = inhibition, most hits filed as inhibitors; hit rate 0.036% among 280,000; active = well fitted inhibition curve with a large enough effect in the signal ratio, with a control signal flat, not every such curve was filed as active; inconclusive = small, poorly fitted or top-dose-only effect, or effect the other way, or a change in a side signal; inactive = no such curve, though single readings can be large or run the other way; the % refers to the signal ratio; note: % is set by controls: 0 for no effect and ±100 for the full control effect
Target sequence (Q9NR56 whole entry, looked up): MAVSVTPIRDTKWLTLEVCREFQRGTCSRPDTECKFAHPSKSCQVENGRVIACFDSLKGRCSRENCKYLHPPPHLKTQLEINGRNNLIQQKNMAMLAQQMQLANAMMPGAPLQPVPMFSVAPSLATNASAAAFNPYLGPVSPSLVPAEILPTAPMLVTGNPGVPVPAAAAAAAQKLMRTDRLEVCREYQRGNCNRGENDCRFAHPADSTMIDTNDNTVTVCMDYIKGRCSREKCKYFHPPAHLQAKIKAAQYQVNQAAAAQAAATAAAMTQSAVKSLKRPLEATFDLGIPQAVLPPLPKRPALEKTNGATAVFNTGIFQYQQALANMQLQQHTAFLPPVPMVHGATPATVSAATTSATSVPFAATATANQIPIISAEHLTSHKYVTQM
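Ratiometric TR-FRET (665 over 545 nm, excitation 340 nm) tracks disruption of MBNL1-His/biotin-(CUG)12 complex after 60 min at room temperature, with compounds at 92 nM to 58 uM final.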
TDP-43 yeast inh: inhibitors of TDP-43 toxicity in yeast; TDP-43 expressing yeast growth rescue, BacTiter-Glo, 24 h; Potency, µM (doses to about 46.1 µM), for inactives: top-dose growth rescue (activation), usual class: activators; hit rate 1.8% among 410,000; AID 652104; note: % of control where 0% means no effect; nearly all actives have a fitted effect of over 50% in size
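Yeast expressing TDP-43 (pregrown in raffinose, seeded at OD600=0.02 in galactose medium) exposed to compounds 24 hr at 30 deg C. Growth read by BacTiter-Glo luminescence; rescue of toxicity appears as increased signal.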
Abeta yeast res: compounds reversing amyloid beta toxicity in yeast; Potency, µM (top dose mostly 46.1 µM), hits mostly activators; yeast expressing A-beta42, growth rescue, OD600, 48 h; response scale: 0% DMSO, 100% iron-clioquinol control; hit rate 0.063% among 410,000; note: nearly all actives have a fitted effect of over 55% in size
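Growth rescue measured by 600 nm absorbance after 48 h yeast culture at 30 C with compound. Values normalized between DMSO and an equimolar ferric chloride plus clioquinol control.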
aSyn rescue: rescues yeast growth from alpha-synuclein toxicity; Yeast expressing alpha-synuclein, growth rescue, BacTiter-Glo, 24 h; Potency, µM (series often up to 46.1 µM), for inactives: at the highest dose growth rescue (activation), actives largely listed as activators; hit rate 0.14% among 370,000; note: % of control where 0% means no effect; nearly all actives have a fitted effect of over 65% in size
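Readout is rescue of growth in alpha-synuclein-expressing yeast, so inhibitors of toxicity appear as activators. Growth after 24 hr at 30 deg C in galactose medium is quantified by luminescence.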
Active calls of the source: *; i = inactive; ? = inconclusive; · = no result given; ! = not confirmed by another sample; [ ] = another dose, or the depositor's remark. Shown are actives, neighbours in structure and some others; about 2% of the full set was active somewhere. Unless noted, calls come from the whole dose curve; as a rule, active = well fitted curve in the direction sought with a large enough effect; inconclusive = small, poorly fitted or top-dose-only effect, or another doubt; inactive = no such curve, though single readings can be large; an effect the other way counts as inactive or inconclusive. Potency is the fitted concentration of half-maximal effect.

SMILES	GRP78 ERSR act	FUS suppressor	MBNL1 CUG block	TDP-43 yeast inh	Abeta yeast res	aSyn rescue
O=C(Cn1nnc(-c2ccccc2F)n1)Nc1ccc(Cl)c(Cl)c1	·	i	·	·	·	·
c1ccc(-c2nc(-c3ccncc3)no2)cc1	-3.5%	i	-0.9%	4.7%	i	2.5%
CCOC(=O)c1c(C)sc2c1N(C(=O)CCl)c1cc(Cl)ccc1S2	-14.3%	·	-5.7%	20µM*	i	2.3%
O=c1c2sccc2nc(SCc2ccc([N+](=O)[O-])cc2)n1Cc1ccccn1	-3.2%	·	31.8%	22.4µM*	i	3.4%
CCOC(=O)CCCCC(=O)c1[nH]c(=O)[nH]c1CSc1nc(-c2ccccc2)c(C#N)c(=O)[nH]1	-1.7%	i	7.08µM*	-10.6%	i	9.7%
CCN(CC)C(=O)CN1C(=O)C2CCCCN2C(=O)c2ccccc21 (configuration not stated)	·	i	·	·	·	·
CCN(Cc1ccncc1)Cc1ccc2c(c1)CN(C(=O)c1cccc(-n3nc(C)cc3C)c1)CCO2	-4.3%	·	·	·	·	·
O=C(CNC(=O)c1cccc(F)c1)OCCOc1cccc(Cl)c1	-2.3%	i	·	12.6µM*	i	8.4%
CCC1CN(CC(=O)N(C)Cc2nc3ccccc3[nH]2)Cc2cc(OC)ccc2O1 (configuration not stated)	-4.4%	·	·	·	·	·
CCc1nnc(NC(=O)CSc2nnc(-c3ccccc3O)n2CC)s1	-3.5%	i	3.8%	-8.1%	i	0.0%
CCc1ccc(OCC(=O)NCCc2ccc3c(c2)OCCO3)cc1	-0.4%	i	·	31.6µM*	i	7.8%
Cc1cc(C(=O)OCC(=O)NC2CCC(C)CC2)c(C)o1 (configuration not stated)	-0.7%	·	·	-4.0%	i	1.1%
COc1cc2nc(N3CCOCC3)nc(NC3CCN(Cc4ccccc4)CC3)c2cc1OC	·	·	·	·	·	8.9%
CCn1c(/C(C#N)=C/c2ccccc2Cl)nc2ccccc21	?	i	·	17.8µM*	i	·
CC(=O)N1N=C(c2cccc([N+](=O)[O-])c2)OC1c1cccc(Br)c1 (configuration not stated)	3.7%	i	?	19.0%	i	-5.5%
CCCCc1nc(NCCNC(=O)c2ccco2)c(C#N)c2c1CSC(C)(C)C2	0.6%	?	1.5%	?	i	-1.7%
O=C(c1cccc(Cl)c1)N1CCCC(Cn2cc(C(=O)N3CCCC3)nn2)C1 (configuration not stated)	1.0%	·	·	·	·	·
CC(NC(=O)c1cccnc1)c1nnc2n1CCN(Cc1ccc(F)cc1F)CC2 (configuration not stated)	-4.6%	·	·	·	·	·
O=C(Nc1ccc(Br)cc1)c1ccc(F)c(S(=O)(=O)NCc2cccs2)c1	-1.1%	i	2.2%	20µM*	?	?
Cc1cc(Nc2cccc(C(F)(F)F)c2)nc2ccc(NC(=O)c3cccc(Cl)c3)cc12	-6.2%	?	·	17.8µM*	?	·
Cc1ccccc1NC(=O)C1C2C=CC(C3CC23)C1C(=O)O (configuration not stated)	-5.4%	i	-8.2%	11.2µM*	i	-0.1%
CC(C)NC(=O)[C@@H]1C[C@@H](Sc2nc3ccccc3[nH]2)CN1C1Cc2ccccc2C1	0.8%	·	·	·	·	·
COCCn1c(SCc2ccc(F)cc2)nc2ccccc2c1=O	-0.2%	i	-6.3%	17.8µM*	i	8.9%
COc1ccccc1OCC(=O)NNC(=S)NC(=O)c1ccco1	-5.0%	i	-6.0%	29.2%	7.94µM*	?
CCOc1ccc2ncc(C(=O)c3ccc(OC)cc3)c(N3CCN(CC)CC3)c2c1	-0.9%	i	8.1%	12.9%	i	0.2%
SMILES	GRP78 ERSR act	FUS suppressor	MBNL1 CUG block	TDP-43 yeast inh	Abeta yeast res	aSyn rescue
O=c1cc(COn2nnc3ccc(C(F)(F)F)cc32)nc2sccn12	-3.4%	i	-5.1%	10µM*	i	12.2%
CCOC(=O)c1cc2c(C)n(-c3ccc(C)cc3)c(C)c2ccc1=O	-5.8%	i	?	20µM*	i	-3.3%
O=C(CSc1nccn1-c1ccc(Cl)cc1)Nc1ccc(Cl)c(Cl)c1	-0.1%	i	·	0.0%	i	·
Fc1ccccc1N1CCN(c2ncnc3c2nc2n3CCCCC2)CC1	-2.0%	i	·	?	i	·
COc1cccc(N2CCN(S(=O)(=O)c3ccc(-c4ccno4)cc3OC)CC2)c1	-1.8%	i	·	12.6µM*	i	·
Cc1ccc(NC(=O)COc2cccc3c2OC(C)(C)C3)c(O)c1	0.0%	·	·	11.2µM*	i	0.7%
CCC1Nc2ncnc(N3CCc4ccccc4C3)c2N(Cc2ccc(Br)cc2)C1=O (configuration not stated)	1.2%	?	·	35.5µM*	i	?
O=C(Nc1ncc2c(n1)-c1ccccc1CC2)c1ccccc1	0.7%	i	-3.5%	12.6µM*	i	-0.9%
CC1=Nc2cc(C(=O)O)ccc2Sc2ccc(Br)cc21	1.1%	i	-18.3%	35.5µM*	i	-7.7%
Cc1occc1C(=O)Nc1cccc(-c2nc(CNC(=O)c3ccc4ccccc4n3)c(C)o2)c1	-2.9%	·	·	·	·	·
CC(C)(C)n1nc2c(c1NC(=O)c1ccc(S(=O)(=O)N3CCCC3)cc1)CSC2	-0.4%	15.8µM*	5.7%	0.0%	i	2.5%
CCOC(=O)[C@]12CCCC3=C1N(CCC3)C(=O)[C@@H](CC(=O)NCCC(C)C)C2	·	i	·	·	·	·
COc1cc(/C=C/C(=O)O[C@H]2CC[C@]34C[C@]35CC[C@]3(C)[C@@H]([C@H](C)CCC=C(C)C)CC[C@@]3(C)C5CCC4C2(C)C)ccc1O (some centres not stated)	2.2%	·	·	·	·	·
CSc1ccccc1-c1nc(-c2ccncc2)no1	-4.5%	i	0.6%	14.1µM*	i	14.2%
S=c1[nH]cnc2scc(-c3ccc(Br)cc3)c12	-6.6%	i	87.9%	-5.2%[9.22 µM]	?	-3.4%
O=C(Nc1ccccc1C(=O)Nc1ccc(Br)cn1)c1ccccc1Cl	7.3%	i	·	20µM*	i	1.6%[1.84 µM]
C=CCNc1nc2cc(-c3ccccc3C)sc2c(=O)n1C	3.9%	i	·	35.5µM*	i	5.9%
